# Measurements as given in PubChem BioAssay AID2685 (National Center for Advancing Translational Sciences (NCATS), 2010).
# Screen size: about 320,000 compounds; about 2,100 (0.66%) were called active. Not shown: some 53% with an inconclusive outcome. Calls follow the shape of the dose curve; as a rule, active = well fitted inhibition curve with a large enough effect in the signal ratio, with a control signal flat (not every such curve was filed as active); inconclusive = small, poorly fitted or top-dose-only effect, or effect the other way, or a change in a side signal; inactive = flat fitted curve, though single readings scatter; the % refers to the signal ratio. The list comes from a sample in which actives are over-represented; it also holds similar structures and randomly drawn compounds.
# Assay: qHTS Assay for Lipid Storage Modulators in Drosophila S3 Cells;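 as to cell number change: cells counted by Cell Tracker Red CMTPX staining in the red channel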; as to lipid storage change, negative = inhibition: % is scaled to controls: 0 for no effect and ±100 for the full control effect
# Conditions: BODIPY lipid droplet fluorescence, 18-24 h, cells fed with added oleic acid; cell number change: measured here: cell count max response; series mostly up to 46.1 µM; lipid storage change, negative = inhibition: at the top concentration
# Method in brief: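 Drosophila S3 cells got compounds at several concentrations plus oleic acid (400 uM solution). Laser-scanning cytometry with 488 nm excitation read lipid droplets at 500-530 nm and cells at 575-640 nm. Percent activity was relative to 20 uM Triacsin C.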
# Potency is read from the fitted curve at half-maximal effect.
Compound,"lipid storage change, negative = inhibition",cell number change [%],outcome,Potency
CCn1c(=O)n(CC)c2cc(N3CCCC3)c(NC(=O)c3ccc(C)cc3)cc21,–,-23.8,inactive,–
CN1C(=S)SC(N(O)C(=O)Nc2ccc(Cl)c(Cl)c2)C1(C)C (stereo not given),-7.63% (inactive),-15,–,–
O=C1c2ccccc2-c2c1cccc2C(=O)N(CCO)CCO,–,-9.84,–,25.9 µM (active)
CC(=O)c1ccccc1C(=O)N1CCCC(CNC(=O)c2ccccc2Cl)C1 (stereo not given),–,–,inactive,–
N#Cc1c(-c2ccco2)cc(-c2ccccc2)[nH]c1=O,15.9% (inactive),–,–,–
CCOC(=O)Cn1c(=O)c2c(nc3n2CCS3)n(C)c1=O,11.5% (inactive),2.48,–,–
Fc1cccc(NC(=S)N2CCc3ccccc32)c1,–,-4.05,inactive,–
O=C(COC(=O)c1ccc(Cl)c(S(=O)(=O)N2CCCCC2)c1)NCC1CCCO1 (stereo not given),7.99% (inactive),18.1,–,–
COC(=O)/C(C#N)=C\c1c(OC)[nH]c2ccccc12,-1.4% (inactive),-7.03,–,–
CCOC(=O)C1(CC2CC2)CCN(C(=O)c2cccnc2C)CC1,6.98% (inactive),26,–,–
CCC(Sc1nnc(C)s1)C(=O)Nc1nccs1 (stereo not given),11.8% (inactive),-15.3,–,–
O=C(CN1CCN(CC(=O)Nc2ccccn2)CC1)Nc1ccccn1,–,1.87,–,29.1 µM (active)
CN(CC(=O)O)S(=O)(=O)c1ccc(F)cc1,-2.19% (inactive),12.3,–,–
Cc1ccc(C(=O)N[C@H](C(=O)OCc2cc(=O)n3c(n2)sc2ccccc23)C(C)C)cc1,-0.413% (inactive),-15.4,–,–
O=C(Nc1ccc2c(c1)OCCO2)c1ccc(Cl)c([N+](=O)[O-])c1,–,-0.392,–,16.4 µM (active)
COc1cc2c(cc1NC(=O)c1ccc(C(C)(C)C)cc1)CCCC2,–,-19.1,–,16.4 µM (active)
Cc1cccc(C(=O)N2CCN(c3ncnc4c3cnn4-c3ccccc3)CC2)c1,-9.57% (inactive),-21.5,–,–
OCCN(Cc1ccccc1)Cc1cccc(F)c1,–,-7.51,inactive,–
OC(COc1c(F)cc(Br)cc1F)CN1CCc2ccccc2C1 (stereo not given),–,-1.04,inactive,–
CN(CCOc1ccccc1Cl)Cc1ccccc1,–,-8.5,–,23.1 µM (active)
O=C(CNc1ccc(F)cc1)N/N=C/c1c(O)ccc2ccccc12,-10.8% (inactive),-11.6,–,–
COc1ccc(CC(=O)Nc2ccc(-c3noc(-c4ccc(Cl)cc4)n3)cc2)cc1,-5.45% (inactive),-6.7,–,–
COc1ccc(NC(=O)COC(=O)Cc2cccs2)cc1OC,24.7% (inactive),-0.769,–,–

Compound,"lipid storage change, negative = inhibition",cell number change [%],outcome,Potency
COc1ccc(CNC(=O)OCCN2CCN(S(=O)(=O)c3ccc(C)cc3)CCC2=O)cc1,1.09% (inactive),22.9,–,–
O=C(CSc1ncnc2ccccc12)Nc1ccc2c(c1)OCCO2,24.4% (inactive),–,–,–
CCOC(=O)CSC1=NC(=O)/C(=C/c2ccc(Br)cc2)S1,7.04% (inactive),1.95,–,–
CC1CCC2(CC1)NC(=O)N(CC(=O)NC(=O)Nc1ccc3c(c1)OCCO3)C2=O (stereo not given),2.79% (inactive),17.3,–,–
CN(C)CCCN(C(=O)c1ccc(S(=O)(=O)N2CCOCC2)cc1)c1nc2ccc(F)cc2s1,-8.58% (inactive),15.4,–,–
Cc1c(N)cccc1N,6.46% (inactive),16.6,–,–
CC(=O)Nc1ccc(NC2=CC(=O)CC(C)(C)C2)cc1,–,–,inactive,–
O=C(Nc1ccc(C2CC2(Cl)Cl)cc1)c1cccc([N+](=O)[O-])c1 (stereo not given),–,-18.3,–,20.6 µM (active)
CC(=O)CSc1ncnc2nc[nH]c12,1.08% (inactive),–,–,–
COc1ccccc1CNC(=O)COC(=O)c1ccc(C)s1,–,8.78,–,8.2 µM (active)
Cc1cccc(NC(=O)C(c2ccccc2Cl)N2CCOCC2)c1 (stereo not given),2.74% (inactive),14.2,–,–
Cc1nc(SCC(O)CCl)c([N+](=O)[O-])[nH]1 (stereo not given),-0.122% (inactive),21.1,–,–
Cc1cc(OC(C)C(=O)N2CCN(c3ccccc3)CC2)c2c(C)c(C)c(=O)oc2c1 (stereo not given),–,5.19,inactive,–
Cc1coc2c(C)c3oc(=O)c(CCC(=O)NCCC(=O)O)c(C)c3cc12,–,7.91,inactive,–
Cc1cc(C)cc(NC(=O)CN2CCN(c3ncccn3)CC2)c1,-4.58% (inactive),8.39,–,–
CN(C)S(=O)(=O)c1cccc(COC(=O)CCNC(=O)c2ccc([N+](=O)[O-])cc2)c1,–,9.78,–,2.31 µM (active)
CCC(=O)N(CCC(c1ccccc1)c1ccco1)Cc1cccs1 (stereo not given),3.42% (inactive),1.01,–,–
CCn1nc(NS(=O)(=O)c2ccccc2)c2cc3cccc(C)c3nc21,12.4% (inactive),-3.04,–,–
O=C(O)c1c(Cl)nc2ccccn12,–,-7.31,–,4.61 µM (active)
CCCCCNC(=O)c1ccc2c(=O)n(CC3CCCO3)c(=S)[nH]c2c1 (stereo not given),3.35% (inactive),12.5,–,–
Cc1ccc(NC(=O)C2(c3ccccc3)CCOCC2)cc1,–,16.3,inactive,–
CCc1ccccc1NC(=O)c1cnc2n(c1=O)CCS2,18.3% (inactive),-5.43,–,–
